Rows were chosen to be rich in hits. Some 2.2% of all compounds tested hit in one or more screens of this group.
IEC-6 tox = cytotoxicity in IEC-6 intestinal epithelial cells, primary screen, cytotoxicity control for KLF5 inhibitor project, cell-based, luminescence; 0.78% of 290,000 active; IEC-6 cytotoxicity, luminescence viability; inhibition, % at 5 µM; AID 1825, 2009; in the data active = inhibition above about 22%;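 also: 0% = plate median of test compound wells and 100% = cytotoxic reference compound wells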
APP transl inh = inhibitors of APP translation via 5'UTR reporter, primary screen, APP 5'UTR luciferase, SH-SY5Y cells; inhibition, % at 2 µM; AID 1285, 2008; SH-SY5Y APP 5'UTR-luciferase reporter, luminescence; 0.82% of 190,000 active;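 active = inhibition above a set limit, derived from the sample mean plus 3 SD, cut at about 45% in these data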
KLF5 inh = KLF5 expression inhibitors, primary screen, DLD-1 cells, luminescence | DLD-1 KLF5 promoter-luciferase reporter | inhibition, % at 5 µM | 0.23% of 290,000 active;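 active = inhibition above a per-plate limit of that plate's mean compound inhibition plus 3 SD, cut at about 60% in these data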;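 also: 0% = DMSO wells and 100% = LY294002 at 200 µM; higher means less KLF5 promoter-driven luciferase light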
Ba/F3 V617F tox = reduced viability of JAK2V617F-dependent Ba/F3 cells, primary screen, JAK2V617F inhibitor project, cell-based, Ba/F3 EpoR-JAK2V617F, luminescence | inhibition, % at 5.6 µM | 1.1% of 220,000 active | ATP luminescence;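 active = inhibition above the campaign mean plus 3 SD over all tested compounds, cut at about 24% in these data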;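 also: cytokine-independent growth of Ba/F3 cells driven by EpoR plus mutant JAK2; 0% = DMSO-treated cells and 100% = JAK inhibitor I control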
BaF3 parental = parental Ba/F3 cell viability inhibition, counter-screen for JAK2V617F inhibitor project, murine pro-B, CellTiter-Glo luminescence; CellTiter-Glo ATP luminescence; inhibition, % at 5.6 µM; 1.1% of 220,000 active; AID 1486, 2009;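 active = inhibition above a per-campaign cutoff, the mean inhibition of all tested compounds plus 3 SD, cut at about 27% in these data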;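 also: 0% = DMSO wells and 100% = JAK Inhibitor I control wells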
aSyn 5UTR inh = MLPCN primary screen, SNCA 5' untranslated region; alpha-synuclein 5'UTR reporter, inhibitor activity; 0.82% of 300,000 active; inhibition, % (tested at 7.5 µM); in the data active = inhibition above about 60%;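 also: H4 neuroglioblastoma cells stably carrying SNCA 5'UTR luciferase fusion; 0% = DMSO wells and 100% = positive control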
Numbers without * were called inactive; ? = inconclusive; · = not tested or not shown.

SMILES	IEC-6 tox	APP transl inh	KLF5 inh	Ba/F3 V617F tox	BaF3 parental	aSyn 5UTR inh
CC(=O)N(C)c1ccc(NC(=S)Nc2cccc3ccccc23)cc1	8	-13	-76	3	4	-168
COc1ccc(/C=C2\CCc3ccccc3C2=O)cc1CN1CCOCC1	-9	·	-29	0	-2	62*
N=C(N)c1ccc(OCCCCCOc2ccc(C(=N)N)cc2)cc1	-2	3	10	63*	53*	67*
C/C(=N\NC(=O)c1cc(-c2cccc(OC(C)C)c2)nc2ccccc12)c1cccnc1	-3	·	-28	·	·	17
O=c1c2ccccc2cnn1CCOc1ccccc1	2	-98	54	3	8	72*
NS(=O)(=O)c1ccc(CCNS(=O)(=O)c2ccc3c(c2)NC(=O)CO3)cc1	5	·	-9	·	·	-21
O=C(COc1ccccc1)NCc1ccccc1	-2	1	-26	-4	-2	-12
Cc1ccc(/C=N/NC(=O)c2cc(-c3ccccc3)nc3ccccc23)o1	10	·	9	·	·	-57
O=c1[nH]c(-c2cccnc2)nc2sc(-c3ccccc3)cc12	4	75*	-6	-2	6	-119
COc1cc(-c2ccc(=O)[nH]n2)ccc1OC(F)F	-3	·	-15	-2	-7	87*
Nc1c(C(=O)c2ccccc2)sc2snc(SCC(=O)c3ccccc3)c12	4	-38	-30	-4	95*	-37
COc1ccccc1N(CC(=O)NC1CCCC1)C(=O)CCC(=O)Nc1ccccn1	-6	·	-22	·	·	8
N#CC(C#N)=C1C=CC=CN1/C(=C\c1ccco1)C(=O)c1ccc(Cl)cc1	9	96*	2	1	2	·
Cc1cc(C(=O)C(C)Sc2cccc[n+]2[O-])c(C)n1-c1ccc(Cl)cc1 (stereo not given)	2	-38	-50	1	1	-82
Cc1ccc(NC(=O)c2ccc([N+](=O)[O-])o2)cc1S(=O)(=O)N1CCOCC1	14	58*	-32	-1	-8	-24
COc1ccc(NC(=O)c2oc3ccccc3c2NC(=O)c2ccco2)cc1	-5	6	-19	-2	35*	24
O=C(/C=C/c1ccc(Cl)cc1)NCc1ccco1	-8	-21	-26	-6	-2	-87
COc1ccc(C2=CC(=O)C=CC2=O)cc1	-4	48*	-22	0	-9	-38
CCCCn1c(CN2CCN(c3ccccc3)CC2)nc2c1c(=O)n(C)c(=O)n2C	6	-3	-2	23	29*	-31
Cc1cc(C(=O)N/N=C/c2cccs2)n[nH]1	1	-65	-41	-2	0	-83
Cc1ccc(C2=Nc3ccccc3SC(c3cccc([N+](=O)[O-])c3)C2)cc1 (stereo not given)	-3	·	-42	-4	0	-113
COC(=O)C1CCN(C(=O)[C@H](C)NC(=O)C2CC(=O)N(c3ccc(F)cc3)C2)CC1 (stereo not given in full)	0	·	-27	·	·	9
Oc1ccc(-c2n[nH]c(C(F)(F)F)c2-c2ccccc2)c(O)c1	3	-5	3	56*	78*	-16
CCOCCCNC(=O)c1ccc2c(c1)N=C(CC)c1cc(Br)ccc1S2	93*	94*	74*	92*	95*	88*
Cn1c(CNC(=O)c2ccc(F)cc2)nc2ccccc21	-4	-12	1	-3	0	-7
SMILES	IEC-6 tox	APP transl inh	KLF5 inh	Ba/F3 V617F tox	BaF3 parental	aSyn 5UTR inh
Clc1cccc(C[n+]2cc(-c3ccccc3)n3c2CCC3)c1	-12	-12	-14	65*	65*	-11
CCCCCCc1nc(C(N)=O)c2[nH]c(=O)n(-c3ccccc3F)c2n1	-6	·	-11	·	·	25
CC1CCN(c2nc3ccc(C(=O)O)cc3s2)CC1	-3	46*	62	-1	3	106*
N#CCC(=O)N/N=C/c1cn(Cc2ccc(Cl)c(Cl)c2)c2ccccc12	-2	·	8	-4	-5	?
COc1ccccc1C(=O)Nc1ccc2c(c1)CN(Cc1cnc(C)s1)CC2	3	·	-8	·	·	-22
O=C(/C=C/c1c[nH]c2ccccc12)c1ccccc1	0	-117	-51	3	5	-330
CCCCCC1=NN2C(=O)CC(=O)N=C2S1	0	·	-16	2	-7	0
CCCCc1ccc(NC(=O)CN2C(=O)C3CCCCC3C2=O)cc1 (stereo not given)	·	·	·	·	·	-17
FC(F)(F)c1cccc(-n2cc(-c3ccccc3)[nH]c2=S)c1	1	·	-2	·	·	-26
O=C(N/N=C/c1cn(Cc2ccccc2)c2ccccc12)c1cc(O)cc(O)c1	-4	·	-18	·	·	62*
CN1/C(=C\C=C2/SC(=S)NC2=O)C(C)(C)c2ccccc21	1	-2	-29	65*	81*	26
COc1ccc(N2CCN(CC(=O)NC(=O)NC(C)(C)C)CC2)cc1	2	10	-41	-1	2	21
Cc1c(OC(C)C(=O)N2C[C@H]3C[C@@H](C2)c2cccc(=O)n2C3)ccc2c3c(c(=O)oc12)CCCC3 (stereo not given in full)	0	·	-25	·	·	2
COc1ccc(N=C2S/C(=C\c3ccc(Cl)c([N+](=O)[O-])c3)C(=O)N2CCN(C)C)cc1	18	·	-39	·	·	81*
CCc1nnc(N/N=C/c2c(F)cccc2Cl)n1N	1	·	-17	·	·	-1
O=C(CSc1ncnc2nc[nH]c12)c1ccc([N+](=O)[O-])cc1	15	·	-2	36*	23	10
C/C(=N\N1CCN(C2c3ccccc3-c3ccccc32)CC1)c1cccnc1	-9	-19	-8	-5	-2	17
C[n+]1cc(-c2ccccc2)n2c1CCCCC2	1	-8	-33	65*	64*	11
CCCc1nc2oc3c(NCCCN(C)C)ncnc3c2c2c1CCCC2	-6	·	-31	68*	69*	108*
Cc1ccc2nc(CSc3nc(C)ccc3C#N)[nH]c2c1	-5	-93	-4	2	4	79*
Clc1ccc(Nc2ncnc3ccc(Br)cc23)cc1	26*	10	8	5	11	-30
COc1ccc(C(=O)N/N=C/c2ccc(OC(=O)c3ccccc3)cc2)cc1	-4	2	6	-2	3	-29
O=C(Nc1ccncc1)c1ccc(-c2ccccc2)cc1	-4	-25	-58	4	32*	-127
Cc1[nH]c2ccccc2c1C(=O)C(=O)N1CCN(c2ccccc2)CC1	-10	·	-43	·	·	4
Cc1ccc(/C=C2\CCC3=C2OC(N)=C(C#N)C3c2ccc(C)cc2)cc1 (stereo not given)	-11	47*	-29	-4	1	-12
Cc1cc(C(=O)N/N=C/c2cc(Br)cc(Br)c2OC(=O)c2ccccc2)n[nH]1	0	31	2	-5	4	89*
O=C(c1ccc(F)cc1)C(CN1CCOCC1)c1ccccc1 (stereo not given)	-3	95*	-34	8	5	-9
O=Nc1ccc(O)c2ncccc12	19	·	10	99*	103*	-236

Screens deposited in PubChem BioAssay by several laboratories.
